Inhibition data for 61 compounds are collected here from PubChem BioAssay AID1779 (Sanford-Burnham Center for Chemical Genomics, 2009).

Out of some 290,000 compounds screened, about 160 (0.055%) were called active. This is one part of a sample in which actives are shown more often than they occur. Unmarked numbers belong to inactive results. No stated cut-off is given here; in the data, active means inhibition above about 50%; inactive means the rest.

The assay deals with Tyrosine-protein phosphatase non-receptor type 22 (Homo sapiens) (UniProt Q9Y2R2). The experiment in a line: inhibitors of LYP phosphatase, biochemical, fluorescence intensity, uHTS (AID 1779).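 Further: plate controls were vehicle with enzyme for no effect and no enzyme for full effect.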 The following applies: recombinant LYP phosphatase, at 11.5 µM, hits give high values.
Chain of Tyrosine-protein phosphatase non-receptor type 22 (Homo sapiens) (Q9Y2R2 whole entry, looked up): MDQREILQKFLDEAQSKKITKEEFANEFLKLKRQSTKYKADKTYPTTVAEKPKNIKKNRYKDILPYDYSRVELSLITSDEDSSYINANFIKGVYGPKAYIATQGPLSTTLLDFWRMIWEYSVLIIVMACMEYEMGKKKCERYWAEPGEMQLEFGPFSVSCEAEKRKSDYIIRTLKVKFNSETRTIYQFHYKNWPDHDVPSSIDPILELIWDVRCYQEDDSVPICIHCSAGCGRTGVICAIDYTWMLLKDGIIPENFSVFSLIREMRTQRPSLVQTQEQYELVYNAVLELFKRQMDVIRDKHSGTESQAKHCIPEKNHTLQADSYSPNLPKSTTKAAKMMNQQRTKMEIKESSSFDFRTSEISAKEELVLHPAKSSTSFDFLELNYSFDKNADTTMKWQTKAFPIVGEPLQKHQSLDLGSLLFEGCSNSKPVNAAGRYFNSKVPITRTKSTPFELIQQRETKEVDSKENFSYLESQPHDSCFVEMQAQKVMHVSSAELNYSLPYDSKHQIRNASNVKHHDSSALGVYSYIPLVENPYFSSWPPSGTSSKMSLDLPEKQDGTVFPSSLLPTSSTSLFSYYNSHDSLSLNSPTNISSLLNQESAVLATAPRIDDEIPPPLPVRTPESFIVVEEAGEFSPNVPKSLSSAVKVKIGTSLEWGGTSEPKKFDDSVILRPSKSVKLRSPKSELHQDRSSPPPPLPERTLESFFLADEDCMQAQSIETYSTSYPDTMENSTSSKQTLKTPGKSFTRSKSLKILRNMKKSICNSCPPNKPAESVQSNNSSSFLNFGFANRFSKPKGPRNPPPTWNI
Turning to `COc1ccc(NS(=O)(=O)c2ccc3c(c2)[C@H]2C=CC[C@H]2[C@@H](c2ccc(C(=O)O)cc2)N3)cc1`, the inhibition (in general, the drop in the measured response relative to a control, in per cent) is 4.5%.
To `CSCC[C@H](NC(=O)Nc1cccc(C(F)(F)F)c1)C(=O)O` belongs 61.2% (active); to `CCOC(=O)c1c(NC(=O)COc2ncnc3ccccc23)sc(C)c1C`, 3.4%.
For the compound `CSc1nsc(SCC(=O)Nc2cccc(NC(C)=O)c2)n1`, the inhibition was -3.8%.
For `CC1Cc2ccccc2N1CC(=O)Nc1ccc(S(=O)(=O)N(C)C)cc1` (stereo unspecified), the inhibition was 0.3%.
As for `Cc1ccc(C(=O)N/N=C\c2cccs2)cn1`, the figure is 1.2%; as for `O=C(Nc1ccc(Cl)cc1)c1ccc(OC2CSC2)cc1`, 67.9% (active).
As to `Nc1nc(NCCN2CCOCC2)nc(NCc2ccccc2)c1[N+](=O)[O-]`, the inhibition was -6%.
To `Cc1ccccc1OCC(=O)N/N=C/c1ccco1` belongs -3.4%.
As for `COCCNC(=O)C(c1ccco1)N(Cc1ccc(OC)cc1)C(=O)Cn1nnc2ccccc21` (stereo unspecified), the figure is 10.9%; as for `CCC(C)(C(=O)NC1CCCC1)N(C(=O)c1cnccn1)c1c(C)n(C)n(-c2ccccc2)c1=O` (stereo unspecified), 1.7%; as for `COc1ccc(C(C#N)(CCC#N)CCC#N)cc1OC`, 56.1% (active).
As for `O=C(COC(=O)c1ccccc1F)c1ccc(-n2nncc2-c2ccco2)cc1`, the figure is -3.3%; as for `COCCn1c(C)cc(C(=O)COc2ncnc3ccc(Br)cc23)c1C`, -1.5%.
Turning to `CC1=N/C(=C/c2ccco2)C(=O)O1`, the inhibition was -3.8%.
`COc1ccc(C(=O)c2no[n+]([O-])c2C(=O)c2ccc(OC)cc2)cc1`: the inhibition is 7.8%.
For the compound `COc1ccc(OC(C)C(=O)N2CCC(C)CC2)cc1` (stereo unspecified), the inhibition is -5.6%.
To `Cc1cc([N+](=O)[O-])ccc1NC(=O)CCC(=O)N1CCCCC1` belongs -5.2%; to `Cc1cc2c(c(SCC(=O)NCc3ccc(Cl)cc3)n1)C(=O)OC2`, -1.3%; to `O=C(NCc1ccccc1)c1ccc2ccccc2n1`, -6.3%.
To `O=C(O)c1ccc(NC(=S)NC(=O)c2ccc(-c3ccc(Br)cc3)o2)cc1` belongs 86.9% (active).
To `CC(=O)c1sc(NC(=O)C(C)Oc2ccc3c(C)cc(=O)oc3c2)nc1C` (stereo unspecified) belongs -5.1%; to `CS(=O)(=O)N1CCc2cc(C(=O)NC3CC3)ccc21`, -10.8%.
As to `Clc1ccc(-c2ccn[nH]2)cc1`, the inhibition is -8.1%.
As for `O=C(Nc1ccccc1C(=O)NCCc1ccccc1)c1ccco1`, the figure is -1.8%.
As for `O=C(NCCCN1CCCC1=O)c1csc2ccccc12`, the figure is -6.7%; as for `CC1(C)CCC(=O)N(c2ccccc2)C1=O`, -3%; as for `COc1ccc(Cn2c3nc4ccccc4nc3c3c(=O)n(Cc4ccco4)c(C)nc32)cc1`, 55.8% (active).
Regarding `O=C(NC(=S)Nc1ccccc1C(=O)O)c1ccc(-c2ccc(Br)cc2)o1`, the inhibition was 1.2%.
As for `CC(=O)CCn1cnc([N+](=O)[O-])n1`, the figure is -3.7%; as for `Cc1ccc(-n2ccc(=O)c(C(=O)Nc3ccc(S(=O)(=O)Nc4onc(C)c4C)cc3)n2)cc1`, 2.8%; as for `CCOc1ccccc1NC(=O)CSc1nnc(Cc2cccn2C)n1-c1ccc(F)cc1`, 64.9% (active).
To `COc1c(C)cc(C(=O)C2CCCN(C(=O)c3csc(C)n3)C2)cc1C` (stereo unspecified) belongs -11.3%; to `COc1ccc(N(CC(=O)NCCSC(C)(C)C)S(C)(=O)=O)c(OC)c1`, -6.6%; to `COc1ccc([N+](=O)[O-])cc1NC(=S)NC(NC(=O)C(c1ccccc1)c1ccccc1)C(Cl)(Cl)Cl` (stereo unspecified), 8%.
As for `O=C(CCN1C(=O)c2ccccc2S1(=O)=O)Nc1ccccc1O`, the figure is -0.2%; as for `O=C1C=C(NCCNc2c(F)c(F)c(CO)c(F)c2F)CCC1`, 72.7% (active); as for `Cc1cc(N2C(=O)C(O)=C(C(=O)c3cc4ccccc4o3)C2c2ccc(Br)cc2)no1` (stereo unspecified), 2.4%.
In the case of `C[C@H](NC(=O)Nc1cccc(C(F)(F)F)c1)C(=O)O`, the inhibition is -5.3%.
To `COc1ccc2[nH]c(=O)c(CN(c3ccccc3OC)S(=O)(=O)c3ccccc3)cc2c1` belongs -5.9%; to `Cc1ccnc(NCc2c(O)ccc3ccccc23)c1`, -11.3%; to `COc1cccc(N(C(=O)c2snc(C(N)=O)c2N)C(C(=O)NCC2CCCO2)c2cccs2)c1` (stereo unspecified), -2%.
As for `CC(=O)OCC(=O)[C@@]1(O)CC[C@H]2[C@@H]3CCC4=CC(=O)C=C[C@]4(C)[C@H]3C(=O)C[C@@]21C`, the figure is -4.3%; as for `CCCC[N+](C)(C)CCC(=O)NC(C)(C)CS(=O)(=O)[O-]`, -4.3%.
As for `Cc1cc(N2CCOCC2)nc(SCc2ccc(Cl)cc2Cl)n1`, the figure is -4.6%; as for `CCS(=O)(=O)N1CCN(S(=O)(=O)c2ccc3ccccc3c2)CC1`, -9.2%; as for `Cc1occc1C(=O)NNS(=O)(=O)c1ccc(Cl)cc1`, 71.2% (active).
In the case of `CCOc1cc(/C=C(\C#N)C(=O)Nc2cccc(C(=O)O)c2)ccc1OCc1ccccc1Cl`, the inhibition was -2.4%.
To `CC(=O)N1CCCN(Cc2cn(-c3cccc(C)c3)nc2-c2cccc(F)c2)CC1` belongs -2.6%; to `COC(=O)C1CCN(c2ccc([N+](=O)[O-])cc2)CC1`, -2.8%; to `COc1cccc(N(C(=O)Cn2nnc(-c3ccc(Cl)cc3)n2)C(C(=O)NCC2CCCO2)c2ccc(C)cc2)c1` (stereo unspecified), -1.9%.
To `COC(=O)CCCC1=CC2=C(c3ccccc3)C(=O)C(C)(OC(=O)C3CCCC3)C(=O)C2=CN1CCN1CCOCC1` (stereo unspecified) belongs -3.1%; to `CCOc1c(O)ccc(C2NC(=O)N(C)C(C)=C2C(=O)OC)c1[N+](=O)[O-]` (stereo unspecified), 4%; to `COc1cc2c(C#N)c(N3CCCCC3)nc(N)c2c(N)n1`, -1.1%.
For the compound `Cc1cc(C)cc(OCC(=O)N/N=C/c2ccncc2)c1`, the inhibition was -10.7%.
As for `CCCc1nc2c(=O)n(C)c(=O)nc-2n(C)n1`, the figure is 79% (active).
As for `OCC1(CCc2ccccc2)CCN(Cc2cc(Cl)ccc2O)CC1`, the inhibition was -10.5%.
With `COc1cc(SC#N)ccc1N=Cc1c(C)[nH]n(-c2ccc(Cl)cc2)c1=O`, the inhibition is 80.6% (active).
Take `O=C(Nc1cc(Cl)cc(Cl)c1)C(NCC1CCCO1)c1ccccc1` (stereo unspecified): the inhibition is 0%.
As for `c1cc(OCCCN2CCCCC2)ccc1CN1CCCCC1`, the figure is -8%; as for `O=C(CN1C(=O)CSc2ccccc21)Nc1ccccc1C(=O)N1CCOCC1`, -0.4%.
